# Measured values taken from PubChem BioAssay AID1347142 (National Center for Advancing Translational Sciences (NCATS), 2019).
# Records with an inconclusive call do not appear. Activity calls are given as the source filed them. Calls come from the whole dose curve; as a rule, active = well fitted inhibition curve with a large enough effect; inconclusive = small, poorly fitted or top-dose-only effect; inactive = no such curve, though single readings can be large or run the other way.
# Target: N-terminal Xaa-Pro-Lys N-methyltransferase 1 (Homo sapiens) (UniProt Q9BV86)
# Sequence (Q9BV86 whole entry, looked up): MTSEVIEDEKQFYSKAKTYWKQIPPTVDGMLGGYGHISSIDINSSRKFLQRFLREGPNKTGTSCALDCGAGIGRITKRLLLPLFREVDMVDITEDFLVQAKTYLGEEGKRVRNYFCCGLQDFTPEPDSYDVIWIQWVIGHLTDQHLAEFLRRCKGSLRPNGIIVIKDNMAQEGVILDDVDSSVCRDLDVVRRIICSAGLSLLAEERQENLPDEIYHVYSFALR
# Test: qHTS Assay for Inhibitors of N-terminal methyltransferase 1 (NTMT1): ThioGlo3 Assay Confirmatory Screen, Round 1.
# Settings: NTMT1 SAHH-coupled ThioGlo3 fluorescence, 30 min; series mostly up to 56.8 µM
# Procedure, shortened: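 Human NTMT1 at 125 nM was preincubated 1 min at room temperature with compounds at various concentrations or 1 uM RCC1-6 control. Substrate mix (100 uM SAM, 10 uM SAHH, 15 uM ThioGlo3) was added, and fluorescence (Ex 340/Em 450 nm) was read at start and after 30 min, normalized to background.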
# Note: nearly all actives have a fitted effect of over 80% in size.
# Potency is the fitted concentration of half-maximal effect.
row,SMILES,Potency
1,COc1cc2c(NC3CCN(C(C)C)CC3)nc(N3CCC(N4CCCC4)CC3)nc2cc1OCCCN1CCCCC1,24.1 µM (active)
2,Nc1nc(=S)c2ncn([C@@H]3O[C@H](CO)[C@@H](O)[C@H]3O)c2[nH]1,18.8 µM (active)
3,Nc1ncnc2c1ncn2[C@@H]1O[C@H](COP(=O)(O)OP(=O)(O)CP(=O)(O)O)[C@@H](O)[C@H]1O,inactive
4,COc1cc2c(NC3CCN(C4CCCCC4)CC3)nc(N3CCCCC3)nc2cc1OCCOCCN(C)C,24.1 µM (active)
5,OC[C@H]1O[C@@H](n2cnc3c(NC4CCCC4)ncnc32)[C@H](O)C1O (some centres not stated),inactive
6,COc1cc2nc(NC3CCN(C)CC3)nc(NC3CCN(C)CC3)c2cc1OC,27.1 µM (active)
7,NC(=S)c1ccc[n+]([C@@H]2O[C@@H](COP(=O)([O-])OP(=O)(O)OC[C@H]3O[C@@H](n4cnc5c(N)ncnc54)[C@H](OP(=O)(O)O)[C@@H]3O)C(O)C2O)c1 (some centres not stated),inactive
8,COc1cc2c(NC3CCN(C(C)C)CC3)nc(N3CCCN(C(C)C)CC3)nc2cc1OCCCN1CCCCC1,24.1 µM (active)
9,COc1cc2nc(N3CCN(C(N)=O)CC3)nc(NC3CC3)c2cc1OC,27.1 µM (active)
10,Nc1ncnc2c1ncn2C1OC(COP(=O)(O)O)C(O)C1O (configuration not stated),inactive
11,COc1cc2nc(N3CCN(C)CC3)nc(N3CCN(C(C)=O)CC3)c2cc1OC,21.5 µM (active)
12,Nc1nc(Nc2ccccc2)nc2c1ncn2[C@@H]1O[C@@H](CO)[C@H](O)[C@H]1O,inactive
13,Nc1ncnc2c1ncn2[C@H]1O[C@@H](CO)[C@@H](O)[C@H]1N,inactive
14,C[S+](CC[C@H](N)C(=O)O)C[C@H]1O[C@@H](n2cnc3c(N)ncnc32)[C@H](O)[C@@H]1O (some centres not stated),inactive
15,Nc1ncnc2c1ncn2[C@@H]1O[C@H](C[C@@H](N)CC[C@H](N)C(=O)O)[C@@H](O)[C@H]1O,inactive
16,COc1cc2c(NC3CCN(C(C)C)CC3)nc(N3CCCN(C)CC3)nc2cc1OCCCN(C)C,24.1 µM (active)
17,COc1cc2c(NC3CCN(C(C)C)CC3)nc(N3CCCN(CC4CCCCC4)CC3)nc2cc1OCCCN1CCCC1,24.1 µM (active)
18,COc1cc2nc(N3CCCCC3)nc(NC3CCN(C)CC3)c2cc1OC,27.1 µM (active)
19,COc1cc2nc(N(C)C)nc(NC3CCN(C)CC3)c2cc1OC,24.1 µM (active)
20,COc1cc2nc(N3CCOCC3)nc(NC3CCN(C)CC3)c2cc1OC,24.1 µM (active)
21,COc1cc2c(NC3CCN(C)CC3)nc(N3CCCN(C)CC3)nc2cc1OCCCN1CCCCC1,24.1 µM (active)
22,Nc1ncnc2c1ncn2[C@@H]1O[C@H](COP(=O)(O)O)[C@@H](O)[C@H]1O,inactive
